Source: PubChem BioAssay
TAR Tat displ = TAR RNA-Tat peptide displacers, HIV-1, primary screen, biochemical, FRET, FAM/TAMRA-labeled Tat; HIV-1 TAR RNA, Tat peptide displacement FRET; active compounds read high; hit rate 0.6% among 100,000; AID 1259389, 2018; z-score (concentration not given with the values); active = z-score of 3 or more in at least 2 runs
CDC25B CDK2 inh = primary biochemical HTRF screen for blockers of M-phase inducer phosphatase 2 binding to CDK2/cyclin A; HTRF CDC25B-CDK2/CyclinA binding, anti-His/anti-Flag; active compounds read high; z-score (no concentration beside the values); hit rate 0.72% among 94,000; AID 1259370, 2018; in the data active = z-score above about 3.2
Starred values were filed as active, the others as inactive. Rows were chosen to be rich in hits. Some 0.86% of all compounds tested hit in one or more screens of this group.

What do the screens show for `N#CC1=C2SCN(Cc3cccnc3)CN2C(=O)CC1c1ccc(F)cc1` (stereo not drawn)?
TAR Tat displ: 1.1; CDC25B CDK2 inh: 0.53

Results for O=C(Cn1c(=O)c2cccn2c2ccccc21)NCCC1=CCCCC1 ?
TAR Tat displ: 3.4

What do the screens show for `CC(C)Nc1cc(N2CCOCC2)c2noc3c2c1C(=O)c1ccccc1-3`?
TAR Tat displ: 6.2*; CDC25B CDK2 inh: 1.9

Results for O=C(O)c1ccccc1Nc1cc(N2CCCC2)c2noc3c2c1C(=O)c1ccccc1-3 ?
TAR Tat displ: 7.5*; CDC25B CDK2 inh: 2.4

Results for CC1CCCCN1CCN1C(=O)c2cc3ccccc3n2CC1(C)C(=O)NC1CCCCC1 (stereo not drawn) ?
TAR Tat displ: 18*

How did CCOc1ccc(C2/C(=C(/O)c3ccc(C)cc3)C(=O)C(=O)N2c2cccnc2)cc1 (stereo not drawn) do in these assays?
TAR Tat displ: -0.47; CDC25B CDK2 inh: 0.11

What do the screens show for `CC1(C(=O)NC2CCCCC2)Cn2c(ccc2-c2ccco2)C(=O)N1Cc1ccco1` (stereo not drawn)?
TAR Tat displ: -6.9

Results for CCOC(=O)c1cccc(-n2nnc3c(sc4nc(C)cc(C)c43)c2=O)c1 ?
TAR Tat displ: -0.48; CDC25B CDK2 inh: -1.9

Results for CC(C)NS(=O)(=O)c1ccc(NC(=O)C(C)Sc2nc3c(c(=O)[nH]2)CCCC3)cc1 (stereo not drawn) ?
TAR Tat displ: 1.8; CDC25B CDK2 inh: -1.1

How did Cc1cc(=O)oc2ccc(NS(=O)(=O)c3ccc4c(c3)oc(=O)n4C)cc12 do in these assays?
CDC25B CDK2 inh: -0.34

Results for COc1ccc(N2CCN(C(=O)NC3(C(F)(F)F)Oc4ccccc4O3)CC2)cc1 ?
CDC25B CDK2 inh: -1.3

What do the screens show for `Cc1ccc(-n2cnc3cc(NCc4ccncc4)ccc32)cc1`?
TAR Tat displ: -0.08; CDC25B CDK2 inh: 3.5

Results for O=C(Oc1cccc(-n2cnnn2)c1)C(c1ccccc1)c1ccccc1 ?
TAR Tat displ: 0; CDC25B CDK2 inh: -0.08

How did CSc1sc(C(=O)NC(=O)Nc2ccc(Cl)cc2)c2c1-c1nocc1CC2 do in these assays?
CDC25B CDK2 inh: 13*

What do the screens show for `COCCNC(=O)Nc1ccc2snnc2c1`?
TAR Tat displ: 1.8; CDC25B CDK2 inh: 7.8*

Results for O=S1(=O)C[C@H](NCc2ccc(Cl)cc2)[C@@H](S(=O)(=O)c2cccs2)C1 ?
TAR Tat displ: 1; CDC25B CDK2 inh: -0.66

How did COc1ccc(CN2CSC3=C(C#N)C(c4cccs4)CC(=O)N3C2)cc1 (stereo not drawn) do in these assays?
TAR Tat displ: -0.08; CDC25B CDK2 inh: 4*

What do the screens show for `O=C(O)c1ccc(CNCc2ccc3c(c2)OCO3)s1`?
TAR Tat displ: 1.2; CDC25B CDK2 inh: -0.21

How did COc1ccccc1-n1cnc2cc(NCc3ccncc3)ccc21 do in these assays?
TAR Tat displ: 0.48; CDC25B CDK2 inh: 13*

What do the screens show for `CCOC(=O)C(C)c1nc2ccccc2[nH]c1=O` (stereo not drawn)?
CDC25B CDK2 inh: -0.92

What do the screens show for `Cc1cc(C)c(NC2=NC3CS(=O)(=O)CC3S2)c(C)c1` (stereo not drawn)?
TAR Tat displ: 0.38

How did Cc1c(C(=O)N2CCN(c3ccccc3)CC2)sc2ncnc(N3CCN(c4ccccn4)CC3)c12 do in these assays?
TAR Tat displ: 1.2; CDC25B CDK2 inh: -1.7

What do the screens show for `O=C1c2cccc(O)c2C(=O)c2c(O)cccc21`?
TAR Tat displ: 3.1

What do the screens show for `Cc1nnc2sc(/C=C/c3ccco3)nn12`?
TAR Tat displ: 11*; CDC25B CDK2 inh: -1.1

What do the screens show for `Cc1nc(CNC(=O)[C@H]2CSCN2S(=O)(=O)c2ccc(F)c(Cl)c2)cs1`?
TAR Tat displ: 0.74

Results for C=C(C)Cn1c(COc2ccccc2OC)nc2ccccc21 ?
TAR Tat displ: 1.5; CDC25B CDK2 inh: 5.5

How did N=C1C(c2nc3ccccc3[nH]2)=C(O)CN1c1ccc(S(N)(=O)=O)cc1 do in these assays?
TAR Tat displ: 4.4*; CDC25B CDK2 inh: -2

Results for O=C(Nc1ccccc1)Nc1ccccc1N1CCOCC1 ?
CDC25B CDK2 inh: -1.8

What do the screens show for `O=C1CCCN1CCCNc1ncnc2c1c(-c1ccccc1)cn2-c1ccc(Cl)cc1`?
CDC25B CDK2 inh: -1.3

How did CC(C)Nc1ncnc2onc(-c3cccc(Cl)c3)c12 do in these assays?
TAR Tat displ: 0.71; CDC25B CDK2 inh: -0.78

How did CC(c1ccccc1)N1CSC2=C(C#N)C(c3ccc(F)cc3)CC(=O)N2C1 (stereo not drawn) do in these assays?
TAR Tat displ: 2.8; CDC25B CDK2 inh: 3

How did COC(=S)Nc1cccc(C(F)(F)F)c1 do in these assays?
CDC25B CDK2 inh: -1.8

How did O=C(O)c1cc(=O)c(O)c2c(O)c(O)ccc2c1 do in these assays?
TAR Tat displ: 25*

How did Cc1nn(C(C)C(=O)NCc2ccccc2Br)c(=O)c2cc3occc3n12 (stereo not drawn) do in these assays?
TAR Tat displ: -0.29; CDC25B CDK2 inh: -0.11

How did Cc1ccc(C2CC(=O)N3CN(c4ccc(CCO)cc4)CSC3=C2C#N)cc1 (stereo not drawn) do in these assays?
TAR Tat displ: -0.54; CDC25B CDK2 inh: 7.1*

What do the screens show for `Cc1ccc(CSc2nc3c(c(=O)[nH]2)C(c2ccc(O)c(O)c2)CC(=O)N3)cc1` (stereo not drawn)?
TAR Tat displ: 12*; CDC25B CDK2 inh: 0.11

Results for O=C(O)CCCNc1cc(N2CCCC2)c2noc3c2c1C(=O)c1ccccc1-3 ?
TAR Tat displ: 1.5; CDC25B CDK2 inh: 1.3

How did CCCCC(Nc1ncnc2ccc(Br)cc12)C(=O)O (stereo not drawn) do in these assays?
TAR Tat displ: -0.19; CDC25B CDK2 inh: -1.6

Results for Cc1c(C(=O)N2CCN(C)CC2)oc2ccc3c(c12)C(=O)CC1(CCCCC1)O3 ?
TAR Tat displ: 0.21; CDC25B CDK2 inh: -2.2

What do the screens show for `CCOC(=O)c1c(NC(C)=O)c2c3c(sc2n1CC(=O)NCc1ccco1)CCCC3`?
TAR Tat displ: 14*

How did CC1CCCC(NC(=O)C2(C)Cn3c(cc4occc43)C(=O)N2Cc2ccco2)C1C (stereo not drawn) do in these assays?
TAR Tat displ: 4.2

What do the screens show for `CCC(C)NC(=O)Cn1nc(C)c2sc3ccccc3c2c1=O` (stereo not drawn)?
TAR Tat displ: 1.9; CDC25B CDK2 inh: -2.1

How did Cc1ccnc(Nc2nc(-c3ccc(O)c(O)c3)cs2)c1 do in these assays?
TAR Tat displ: 10*; CDC25B CDK2 inh: -1.2

Results for Nc1n[nH]c2cc(=O)[nH]c(O)c12 ?
CDC25B CDK2 inh: -0.59

How did Cc1cc(C)c(S(=O)(=O)Nc2ccc[nH]c2=O)c(C)c1 do in these assays?
TAR Tat displ: -1.9; CDC25B CDK2 inh: 9.4*

What do the screens show for `COc1ccc(NC(=O)c2sc(=S)n3c2[nH]c(=O)c2sccc23)cc1OC`?
TAR Tat displ: 9.2*

Results for O=C(Nc1ccc2c(c1)OCCO2)C1CCN(S(=O)(=O)c2ccc3[nH]c(=O)ccc3c2)CC1 ?
TAR Tat displ: 1.2

Results for O=C(Cn1nc2c(cc1=O)CCCC2)Nc1ccc2c(c1)OCO2 ?
TAR Tat displ: 6.2*

What do the screens show for `CC(=O)Oc1ccc(C2Nc3ccc(C(=O)O)cc3C3C=CCC32)c(OC(C)=O)c1` (stereo not drawn)?
CDC25B CDK2 inh: 5.1*

What do the screens show for `O=c1[nH]c(-c2ccccc2O)nc2c1Cc1cc(Cl)ccc1O2`?
TAR Tat displ: 2.2; CDC25B CDK2 inh: -1.3

Results for Cc1ccc(NC(=O)Cn2nc3c4sccc4ncn3c2=O)cc1C ?
TAR Tat displ: 0.4

Results for Cc1ccc(-c2nn3c(C)nnc3s2)cc1 ?
TAR Tat displ: 0.49; CDC25B CDK2 inh: -0.67
